PubChem BioAssay (NCI)
The panel holds about 79,000 compounds, 15% with a hit somewhere; the sample as a whole holds those more often. Calls of active or inactive are those of the source. No stated cut-off is given here; in the data, active means growth inhibition above about 70%; inactive means the rest.

Assays:
[1] = NCI Yeast Anticancer Drug Screen. Data for the wt1 strain (AID 149);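 further: 0% = growth of vehicle-treated wt1 cultures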; conditions: S. cerevisiae wt1 strain (SPY 50644) growth inhibition, stronger effect = higher value
How it was run: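 Each compound is tested on wt1 yeast and the loss of growth versus vehicle gives the inhibition value.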

[2] = NCI Yeast Anticancer Drug Screen. Data for the rad50EPP+ strain (AID 151);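 further: 0% = growth of vehicle-treated control cultures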; conditions: S. cerevisiae rad50 mutant strain, stronger effect = higher value
How it was run: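 In this screen, rad50EPP+ yeast were exposed to compounds. Growth inhibition was scored against vehicle-treated controls.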

[3] = NCI Yeast Anticancer Drug Screen. Data for the mgt1 strain (AID 153); conditions: S. cerevisiae mgt1 mutant growth inhibition, stronger effect = higher value
How it was run: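 mgt1 strain exposed; growth vs vehicle control recorded as inhibition.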

[4] = NCI Yeast Anticancer Drug Screen. Data for the rad50 strain (AID 155);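 further: 0% = growth of vehicle-only cultures of the same strain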; conditions: S. cerevisiae rad50 strain growth inhibition, stronger effect = higher value
How it was run: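 Vehicle-treated cultures provide the reference for the growth inhibition reported for compound-exposed, repair-deficient yeast.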

[5] = NCI Yeast Anticancer Drug Screen. Data for the mec2-1 strain (AID 157); conditions: S. cerevisiae mec2-1 strain, stronger effect = higher value
How it was run: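 Vehicle-treated cultures served as reference for growth inhibition of compound-exposed mec2-1 yeast.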

[6] = NCI Yeast Anticancer Drug Screen. Data for the rad14 strain (AID 159);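 further: 0% = growth of vehicle-treated control cultures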; conditions: S. cerevisiae rad14 strain growth inhibition, stronger effect = higher value
How it was run: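 Inhibition of growth is reported for a repair-deficient yeast mutant following compound treatment, calculated relative to cultures that received vehicle.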

[7] = NCI Yeast Anticancer Drug Screen. Data for the sgs1 mgt1 strain (AID 161);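 further: 0% = growth of cultures given vehicle only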; conditions: S. cerevisiae sgs1 mgt1 strain, stronger effect = higher value
How it was run: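 Inhibition of yeast growth, normalised to vehicle-treated controls, is reported for a strain bearing genetic alterations in DNA damage repair.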

[8] = NCI Yeast Anticancer Drug Screen. Data for the CLN2oe strain (AID 163);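 further: 0% = growth of vehicle-only control cultures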; conditions: S. cerevisiae CLN2oe strain, stronger effect = higher value
How it was run: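 Inhibition relative to vehicle-treated yeast is reported. Cells: strain with genetic alteration in cell-cycle control, grown with compound.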

[9] = NCI Yeast Anticancer Drug Screen. Data for the cln2 rad14 strain (AID 165);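 further: 0% = growth equal to vehicle treated cultures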; conditions: S. cerevisiae cln2 rad14 strain, stronger effect = higher value
How it was run: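 Each compound was tested on cln2 rad14 yeast. Inhibition of growth was calculated against vehicle-exposed controls.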

[10] = NCI Yeast Anticancer Drug Screen. Data for the bub3 strain (AID 167); conditions: S. cerevisiae bub3 mutant strain, stronger effect = higher value
How it was run: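 Mutant yeast screening strain plus compound; vehicle-treated cultures serve as the 0% inhibition reference.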

[11] = NCI Yeast Anticancer Drug Screen. Data for the mlh1 strain (AID 171);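 further: 0% = growth of vehicle-treated control cultures of the same strain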; conditions: S. cerevisiae mlh1 strain growth inhibition, stronger effect = higher value
How it was run: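 Vehicle-normalised growth inhibition of a repair- or checkpoint-altered yeast strain following compound treatment.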

[12] = NCI Yeast Anticancer Drug Screen. Data for the sgs1 strain (AID 173);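 further: 0% = growth of vehicle-only control cultures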; conditions: S. cerevisiae sgs1 mutant, stronger effect = higher value
How it was run: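 Screen format: yeast with repair or checkpoint alterations, compound exposure, growth read relative to vehicle.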

[13] = NCI Yeast Anticancer Drug Screen. Data for the mlh1 rad18 strain (AID 175); conditions: S. cerevisiae mlh1 rad18 strain growth inhibition, stronger effect = higher value
How it was run: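 Vehicle-treated cultures served as the reference for growth inhibition in a yeast strain carrying DNA damage repair alterations exposed to each compound.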

[14] = NCI Yeast Anticancer Drug Screen. Data for the rad18 strain (AID 177); conditions: S. cerevisiae rad18 mutant growth inhibition, stronger effect = higher value
How it was run: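 Test articles were incubated with altered yeast defective in DNA damage repair. Results are given as inhibition of growth versus vehicle.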

[15] = NCI Yeast Anticancer Drug Screen. Data for the wt2 strain (AID 169); conditions: S. cerevisiae wt2 strain growth inhibition, stronger effect = higher value
How it was run: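 Inhibition of yeast growth was determined after compound treatment, normalised to controls receiving only vehicle.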

[16] = at 5.0 µM (retest, dose inferred, filed as 0.5)
[17] = at 50.0 µM (retest, dose inferred, filed as 5.0)

Measured: growth inhibition

COc1ccc2cc(CN3CCC(C4CCN(Cc5ccc6cc(OC)ccc6c5)CC4)CC3)ccc2c1
inactive: [1]; at 1.2 µM -1% | [1]; at 3.7 µM -16% | [1]; at 11.0 µM 5% | [1]; at 33.0 µM 8% | [2]; at 1.2 µM -17% | [2]; at 3.7 µM -14% | [2]; at 11.0 µM -12% | [2]; at 33.0 µM -2% | [3]; at 1.2 µM -9% | [3]; at 3.7 µM -5% | [3]; at 11.0 µM 0% | [3]; at 33.0 µM 4% | [4]; at 1.2 µM -2% | [4]; at 3.7 µM 5% | [4]; [16] 1% | [4]; at 11.0 µM 9% | [4]; at 33.0 µM 26% | [4]; [17] 38% | [5]; at 1.2 µM -17% | [5]; at 3.7 µM -40% | [5]; [16] -2% | [5]; at 11.0 µM -40% | [5]; at 33.0 µM -31% | [5]; [17] 22% | [6]; at 1.2 µM -19% | [6]; at 3.7 µM -13% | [6]; at 11.0 µM -22% | [6]; at 33.0 µM 9% | [7]; [16] 7% | [7]; [17] 4% | [8]; at 1.2 µM 16% | [8]; at 3.7 µM 29% | [8]; at 11.0 µM 19% | [8]; at 33.0 µM 36% | [9]; [16] 19% | [9]; [17] -48% | [9]; at 50.0 µM 64.3% | [10]; at 1.2 µM -32% | [10]; at 3.7 µM -35% | [10]; [16] 19% | [10]; at 11.0 µM -28% | [10]; at 33.0 µM -20% | [10]; [17] 0% | [11]; at 1.2 µM -12% | [11]; at 3.7 µM -15% | [11]; at 11.0 µM -17% | [11]; at 33.0 µM -26% | [12]; at 1.2 µM 14% | [12]; at 3.7 µM 8% | [12]; at 11.0 µM 12% | [12]; at 33.0 µM 3% | [13]; [16] -8% | [13]; at 50.0 µM -19.2% | [14]; at 1.2 µM 0% | [14]; at 3.7 µM 0% | [14]; at 11.0 µM 3% | [14]; at 33.0 µM 22%
active: [1]; at 100.0 µM 98% | [2]; at 100.0 µM 98% | [3]; at 100.0 µM 97% | [4]; at 50.0 µM 88.8% | [4]; at 100.0 µM 97% | [5]; at 50.0 µM 75.7% | [5]; at 100.0 µM 98% | [6]; at 100.0 µM 97% | [7]; at 50.0 µM 83.2% | [8]; at 100.0 µM 98% | [10]; at 50.0 µM 89% | [10]; at 100.0 µM 98% | [11]; at 100.0 µM 97% | [12]; at 100.0 µM 98% | [13]; [17] 80% | [14]; at 100.0 µM 98%

CCC(C)C(=O)OCC(=O)c1ccc(-c2ccccc2)cc1 (stereo not drawn)
inactive: [1]; at 1.2 µM -1% | [1]; at 3.7 µM -2% | [1]; at 11.0 µM -2% | [1]; at 33.0 µM -5% | [1]; at 100.0 µM -7% | [2]; at 1.2 µM 1% | [2]; at 3.7 µM 3% | [2]; at 11.0 µM 8% | [2]; at 33.0 µM 10% | [2]; at 100.0 µM 9% | [3]; at 1.2 µM 0% | [3]; at 3.7 µM -1% | [3]; at 11.0 µM 1% | [3]; at 33.0 µM -4% | [3]; at 100.0 µM -35% | [4]; at 1.2 µM 0% | [4]; at 3.7 µM 0% | [4]; [16] 13% | [4]; at 11.0 µM 0% | [4]; at 33.0 µM 1% | [4]; [17] -8% | [4]; at 50.0 µM -8.9% | [4]; at 100.0 µM -2% | [5]; at 1.2 µM -3% | [5]; at 3.7 µM -2% | [5]; [16] -3% | [5]; at 11.0 µM -2% | [5]; at 33.0 µM -4% | [5]; [17] 0% | [5]; at 50.0 µM 2.3% | [5]; at 100.0 µM -6% | [6]; at 1.2 µM -1% | [6]; at 3.7 µM 1% | [6]; at 11.0 µM 5% | [6]; at 33.0 µM 5% | [6]; at 100.0 µM 4% | [7]; [16] 6% | [7]; [17] -1% | [7]; at 50.0 µM -3.05% | [8]; at 1.2 µM 3% | [8]; at 3.7 µM 3% | [8]; at 11.0 µM 1% | [8]; at 33.0 µM -6% | [8]; at 100.0 µM -7% | [10]; at 1.2 µM 25% | [10]; at 3.7 µM 35% | [10]; [16] 54% | [10]; at 11.0 µM 51% | [10]; at 33.0 µM 68% | [15]; at 1.2 µM -1% | [15]; at 3.7 µM -2% | [15]; at 11.0 µM -1% | [15]; at 33.0 µM -5% | [15]; at 100.0 µM -6% | [11]; at 1.2 µM 0% | [11]; at 3.7 µM 0% | [11]; at 11.0 µM -4% | [11]; at 33.0 µM -73% | [11]; at 100.0 µM -6% | [13]; [16] -4% | [13]; [17] 5% | [13]; at 50.0 µM -2.1% | [14]; at 1.2 µM -1% | [14]; at 3.7 µM 2% | [14]; at 11.0 µM 1% | [14]; at 33.0 µM -1% | [14]; at 100.0 µM -5%
active: [10]; [17] 74% | [10]; at 50.0 µM 87.2% | [10]; at 100.0 µM 75%

O=S(=O)(O)CC[S][Sn]([S]CCS(=O)(=O)O)([c]1ccccc1)[c]1ccccc1
active: [1]; at 11.0 µM 80% | [1]; at 33.0 µM 95% | [1]; at 100.0 µM 98% | [3]; at 11.0 µM 92% | [3]; at 33.0 µM 97% | [3]; at 100.0 µM 98% | [4]; at 11.0 µM 90% | [4]; at 33.0 µM 97% | [4]; [17] 97% | [4]; at 50.0 µM 88.5% | [4]; at 100.0 µM 97% | [5]; at 11.0 µM 81% | [5]; at 33.0 µM 97% | [5]; [17] 99% | [5]; at 50.0 µM 89.8% | [5]; at 100.0 µM 98% | [6]; at 11.0 µM 91% | [6]; at 33.0 µM 97% | [6]; at 100.0 µM 97% | [7]; [17] 95% | [7]; at 50.0 µM 91% | [8]; at 11.0 µM 72% | [8]; at 33.0 µM 96% | [8]; at 100.0 µM 98% | [10]; at 11.0 µM 87% | [10]; at 33.0 µM 96% | [10]; [17] 96% | [10]; at 50.0 µM 87.8% | [10]; at 100.0 µM 97% | [15]; at 11.0 µM 89% | [15]; at 33.0 µM 98% | [15]; at 100.0 µM 97% | [11]; at 11.0 µM 89% | [11]; at 33.0 µM 95% | [11]; at 100.0 µM 96% | [12]; at 11.0 µM 88% | [12]; at 33.0 µM 96% | [12]; at 100.0 µM 97% | [13]; [17] 99% | [13]; at 50.0 µM 91.5% | [14]; at 11.0 µM 92% | [14]; at 33.0 µM 96% | [14]; at 100.0 µM 98%
inactive: [1]; at 1.2 µM -25% | [1]; at 3.7 µM 12% | [2]; at 1.2 µM -20% | [2]; at 3.7 µM -17% | [2]; at 11.0 µM -11% | [2]; at 33.0 µM -7% | [2]; at 100.0 µM -22% | [3]; at 1.2 µM -7% | [3]; at 3.7 µM 45% | [4]; at 1.2 µM -28% | [4]; at 3.7 µM 18% | [4]; [16] 22% | [5]; at 1.2 µM -21% | [5]; at 3.7 µM 11% | [5]; [16] 20% | [6]; at 1.2 µM -6% | [6]; at 3.7 µM 35% | [7]; [16] 3% | [8]; at 1.2 µM 20% | [8]; at 3.7 µM 20% | [10]; at 1.2 µM -31% | [10]; at 3.7 µM 30% | [10]; [16] 46% | [15]; at 1.2 µM -34% | [15]; at 3.7 µM 8% | [11]; at 1.2 µM -35% | [11]; at 3.7 µM 11% | [12]; at 1.2 µM -12% | [12]; at 3.7 µM 32% | [13]; [16] 43% | [14]; at 1.2 µM -2% | [14]; at 3.7 µM 43%
